# What was measured:
# Format in all cases: functional
# Plasmodium falciparum [1] = assay: GSK_TCMDC: Inhibition of Plasmodium falciparum 3D7 in whole red blood cells, using parasite LDH activity as an index of growth. Test compounds present at 2uM
# Plasmodium falciparum [2] = assay: GSK_TCMDC: Inhibition of Plasmodium falciparum Dd2 in whole red blood cells, using parasite LDH activity as an index of growth. Test compounds present at 2uM
# HepG2 = assay: GSK_TCMDC: Percent inhibition of human HepG2 cell line. Test compounds present at 10uM.
Compound,Inhibition (Plasmodium falciparum [1]) [%],Inhibition (Plasmodium falciparum [2]) [%],Inhibition (HepG2) [%]
Cn1nc(-c2cccc(CNC3CCc4ccccc43)c2)c2cnc(NCCCN3CCCC3)nc21 (centres undefined),99,15,29
CN(C)c1ccc(CN2CCC(CNC(=O)c3cc(-c4cccc(C(F)(F)F)c4)cs3)C2)cc1.O=C(O)C(F)(F)F (centres undefined),96,34,39
COc1ccc(S(=O)(=O)N2CCCc3ccc(Br)cc32)cc1N1CCN(C(=O)C(Cl)(Cl)Cl)CC1,97,93,23
CC(C)CCOc1ccc(NC(=O)c2cccs2)cc1,95,95,11
Cc1ccc(O)cc1Nc1ccnc2cc(-c3csc(CN4CCN(C)CC4)n3)ccc12,100,77,6
CCC(C)(C)NC(=O)C(c1cccc(OC)c1)N(C(=O)CNC(=O)c1cccs1)c1ccc2c(c1)OCCO2 (centres undefined),100,76,0
Cl.Oc1ccc2[nH]c(-c3cccs3)nc2c1CN1CCC(O)(c2ccccc2)CC1,93,69,10
COc1ccc(NC(=O)Nc2cccc(-c3ccc(-c4nc5cccc(C)c5[nH]4)s3)c2)cc1,100,32,23
O=C(/C=C/c1ccc(Cl)c(Cl)c1)NC1CCC(CN2CCC(Cc3cc4ccccc4[nH]3)CC2)CC1 (centres undefined),100,74,99
Cc1ccc(F)c(NC(=O)c2c(-c3c(F)cccc3Cl)noc2C)c1,90,18,13
COc1cccc(-c2csc(C(=O)NCC3CCN(Cc4ccc(C(C)C)cc4)C3)c2)c1.O=C(O)C(F)(F)F (centres undefined),86,9,35
CC(C)(C)CCN1CCC(CNC(=O)c2cc(-c3cccc(Cl)c3)cs2)C1.O=C(O)C(F)(F)F (centres undefined),99,13,50
O=C(Cn1c(SCc2cccc(F)c2F)cc(=O)c2ccccc21)N(CCN1CCCCC1)Cc1ccc(-c2ccc(C(F)(F)F)cc2)cc1.O=C(O)C(O)C(O)C(=O)O,99,82,41
CCC[C@@H]([C@@H](CC1CCCCC1)C(=O)N[C@H](C(=O)Nc1nccs1)C(C)(C)SCCNC(=O)OCC)N(O)C=O,99,98,45
CCCCCn1c(Sc2ccc(C#N)c([N+](=O)[O-])c2)nnc1-c1cccc(Cl)c1,95,75,4
Cc1cc(OCC(=O)Nc2ccc(-c3nc4ccccc4[nH]3)cc2)cc(C)c1Cl,99,0,5
O=S(=O)(Nc1cccc(CCN2CCC(N3CCCCC3)CC2)c1)c1ccc(Oc2ccccc2)nc1,99,0,8
CCc1ccc(-c2cnc(N)c3cc(-c4ccnc(N)n4)ccc23)cc1,92,70,37
COC(=O)c1ccc(CN2CCC(N(Cc3cccc(Oc4ccccc4)c3)S(=O)(=O)c3ccc(NC(C)=O)cc3)CC2)cc1,82,86,0
CCc1cn2c3c(cc(C(=O)N[C@@H](Cc4cccc(F)c4)[C@H](O)CNC4CCCCC4)cc13)N(C)S(=O)(=O)CC2.O=CO,99,99,5
Cc1nnc2c(NC(=O)NC3CCCC3)cc3ccc(-c4cccc(CN(C)C)c4)cc3n12,90,25,42
CCCc1cc(NCC)nc(Nc2ccc(C)cc2)n1,95,16,22
CCN1C(=O)C(CC(=O)Nc2cccc(Cl)c2)N(Cc2ccc(OC)c(OC)c2)C1=S (centres undefined),100,68,13
COc1ccccc1-n1c(SCC(=O)c2ccc3c(c2)CC(=O)N3C)nnc1-c1cccs1,95,55,7
CC(C)(C)c1ccc(-c2cc3c(ccc4nc(N)nc(N)c43)[nH]2)cc1,100,100,100
COc1cccc2cc(C(=O)N[C@@H](CC(C)C)C(=O)Nc3cc(F)ccc3Br)oc12,87,45,7
COc1ccc2nc(N3CCNCC3)nc(NCCCc3ccccc3)c2c1.Cl,100,43,31
Cl.O=C(Nc1ccc(Cl)c(Cl)c1)N1CCc2ccc(OCCCN3CCCCC3)cc2CC1,92,0,27

# From ChEMBL document CHEMBL1157539, “Thousands of chemical starting points for antimalarial lead identification” (Nature, 2010)
